Rab9 promoter act: Rab9 promoter activation | Potency, µM (highest dose often 9.22 µM), usual class: activators | Huh7 Rab9 promoter-luciferase reporter, luminescence, 24 h | 320,000 tested, 2.8% active; note: nearly all actives have a fitted effect of over 60% in size
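Cell-based reporter: Huh7 stable for Rab9 promoter-driven luciferase, plated in reduced-serum medium with 10% FBS at 1500 cells/well, compound-treated 24 h at 37 °C, luminescence read after 10 min reagent.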
SMN2 splice enh: enhancers of SMN2 splice variant expression; HEK293 SMN2-luciferase splicing reporter, luminescence, 30-36 h; Potency, µM (doses to about 46.1 µM), usual class: activators; 210,000 tested, 2.8% active; note: nearly all actives have a fitted effect of over 55% in size
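HEK293 cells carry an SMN2 minigene-luciferase reporter in which exon 7 inclusion puts luciferase in frame. Cells were seeded at 2000 cells/well, attached for 10-12 hours, then exposed to compounds for 30-36 hours at 37C before ONE-Glo luminescence.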
FLuc modulator: firefly luciferase modulation, counter-screen for miR-21 project | P08659 | purified FLuc, Km substrates, luminescence inhibition | Potency, µM (doses to about 57.5 µM), most hits filed as inhibitors | 360,000 tested, 6.9% active | AID 588342; note: nearly all actives have a fitted effect of over 55% in size
Target sequence (P08659 whole entry, looked up): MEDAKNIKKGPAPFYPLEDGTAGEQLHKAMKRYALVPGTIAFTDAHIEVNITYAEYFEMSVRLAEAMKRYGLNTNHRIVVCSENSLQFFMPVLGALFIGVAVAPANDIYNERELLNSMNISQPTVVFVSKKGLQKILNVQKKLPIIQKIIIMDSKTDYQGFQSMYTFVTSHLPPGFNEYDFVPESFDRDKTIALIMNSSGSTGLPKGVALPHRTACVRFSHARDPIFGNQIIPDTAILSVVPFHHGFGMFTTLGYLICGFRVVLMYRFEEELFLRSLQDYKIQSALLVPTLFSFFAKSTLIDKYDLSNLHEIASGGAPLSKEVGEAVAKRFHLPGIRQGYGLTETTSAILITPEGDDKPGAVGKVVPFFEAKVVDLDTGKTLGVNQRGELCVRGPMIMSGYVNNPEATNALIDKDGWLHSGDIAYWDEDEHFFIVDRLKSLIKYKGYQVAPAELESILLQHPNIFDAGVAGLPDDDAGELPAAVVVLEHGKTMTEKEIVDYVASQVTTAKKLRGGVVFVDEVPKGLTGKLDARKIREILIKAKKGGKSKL
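Purified P. pyralis luciferase, 10 nM final, with Km-level 10 uM D-luciferin and 10 uM ATP in 50 mM Tris acetate pH 7.5, 10 mM Mg acetate, 0.01% Tween-20, 0.05% BSA; 6-point qHTS titration about 60 µM downward; luminescence read.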
NPC1 prom act: NPC1 promoter activation; Huh7 NPC1 promoter luciferase reporter, 24 h; 320,000 tested, 2.4% active; Potency, µM (series often up to 9.22 µM), hits mostly activators; AID 485313; note: nearly all actives have a fitted effect of over 60% in size
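Quantitative HTS used a cell-based reporter: Huh7 cells stably bearing the NPC1 promoter upstream of luciferase were treated with compounds for 24 h, and promoter activation was read as luminescence.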
ELG1 genotoxic: induces genotoxicity in HEK293T cells with luciferase-tagged ELG1; Potency, µM (titrated, usually from 46 µM), hits mostly activators; HEK293T ELG1-luciferase reporter, luminescence, 16 h; 330,000 tested, 1.3% active; note: nearly all actives have a fitted effect of over 60% in size
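16 hr compound incubation (37 °C, 5% CO2) of HEK293T cells carrying luciferase-tagged ELG1; luciferase then measured by ONE-Glo luminescence after 30 min at RT.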
ELG1 repair inh: inhibitors of ELG1-dependent DNA repair in HEK293T cells. HEK293T ELG1-luciferase reporter, luminescence, 16 h; DNA damage induced by 5-fluorouridine. Potency, µM (series often up to 46.1 µM), most hits filed as inhibitors. 330,000 tested, 2.3% active. AID 504467; note: nearly all actives have a fitted effect of over 55% in size
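5-Fluorouridine DNA damage + compound/DMSO, 2,000 cells/well, 16 h, 37 °C/5% CO2. ONE-Glo, 30 min RT, luminescence. Readout = decrease in reporter signal.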
A number is an active result; [ ] = another dose, or the depositor's remark. An excerpt weighted towards active compounds, which were near 9.4% of everything screened. Calls come from the whole dose curve; as a rule, active = well fitted curve in the direction sought with a large enough effect; inconclusive = small, poorly fitted or top-dose-only effect, or another doubt; inactive = no such curve, though single readings can be large; an effect the other way counts as inactive or inconclusive.

For Cc1ccccc1NS(=O)(=O)c1ccc(Br)s1 the results were SMN2 splice enh inactive and FLuc modulator inactive.
For Cc1onc(-c2c(F)cccc2Cl)c1C(=O)N=C(N)N1CCCC1 the results were Rab9 promoter act inactive, FLuc modulator inactive, NPC1 prom act inactive, ELG1 genotoxic inactive and ELG1 repair inh inactive.
O=C(CSc1ccccc1C(=O)NCc1ccccc1)NC1CCCCCCC1 was read as Rab9 promoter act inactive, SMN2 splice enh inactive, FLuc modulator 24µM, NPC1 prom act inactive, ELG1 genotoxic inactive and ELG1 repair inh inactive.
For O=[N+]([O-])c1ccccc1OCCCN1CCOCC1 the results were Rab9 promoter act inactive, SMN2 splice enh inactive, FLuc modulator inactive, NPC1 prom act inactive, ELG1 genotoxic inactive and ELG1 repair inh inconclusive.
Cc1cc(C)c2c(=O)n(CC(=O)Nc3ccc(Br)c(C)c3)sc2n1 was read as Rab9 promoter act inactive, FLuc modulator 8.49µM, NPC1 prom act inactive, ELG1 genotoxic inactive and ELG1 repair inh inactive.
Screening COc1ccc(S(=O)(=O)N2Cc3ccccc3CC2C(=O)Nc2nccs2)cc1OC (configuration not stated) returned Rab9 promoter act inactive, SMN2 splice enh 12.6µM, FLuc modulator inconclusive, NPC1 prom act inactive, ELG1 genotoxic 5.8µM and ELG1 repair inh inconclusive.
For O=S(=O)(Nc1ccc(N2CCOCC2)cc1)c1cc(Cl)ccc1Cl the results were Rab9 promoter act inactive, FLuc modulator inactive, NPC1 prom act inactive, ELG1 genotoxic inactive and ELG1 repair inh inactive.
COc1cc(C)ccc1OCc1cc(C(=O)N(C)CCCN2CCOCC2)no1 was read as Rab9 promoter act 2.5µM, FLuc modulator 12µM, NPC1 prom act 2.8µM, ELG1 genotoxic 18µM and ELG1 repair inh inconclusive.
For O=[N+]([O-])c1ccccc1S(=O)(=O)Nc1cccc(-c2ccc(N3CCOCC3)nn2)c1 the results were Rab9 promoter act inconclusive, FLuc modulator 2.7µM, NPC1 prom act inactive, ELG1 genotoxic inconclusive and ELG1 repair inh inconclusive.
CN(C)c1ccc(/C=C(/C#N)C(=O)NCc2ccccc2)o1 was read as Rab9 promoter act inconclusive, SMN2 splice enh 13µM, FLuc modulator inconclusive, NPC1 prom act inconclusive, ELG1 genotoxic inconclusive and ELG1 repair inh inconclusive.
`CC1CC(C)CN(CCCNC(=O)COc2cc(=O)n(C)c3ccccc23)C1` (configuration not stated) gave Rab9 promoter act inactive, SMN2 splice enh inactive, FLuc modulator inactive, NPC1 prom act inactive, ELG1 genotoxic inactive and ELG1 repair inh inconclusive.
`O=C(c1ccc2c(c1)N(Cc1ccc(Cl)cc1)C(=O)c1ccccc1S2=O)N1CCC(Cc2ccccc2)CC1` (configuration not stated) gave SMN2 splice enh inactive and FLuc modulator inactive.
Screening COCCCNc1oc(/C=C/c2ccccc2)nc1C#N returned Rab9 promoter act 1.12µM, FLuc modulator 3.38µM, NPC1 prom act 3.55µM, ELG1 genotoxic 2.91µM and ELG1 repair inh inconclusive.
`CCOC(=O)N1CCN(C(=O)CSc2nnc(-c3cccs3)o2)CC1` gave Rab9 promoter act inactive, SMN2 splice enh inactive, FLuc modulator inactive, NPC1 prom act inactive, ELG1 genotoxic inactive and ELG1 repair inh inactive.
`Cc1nnc(SCc2nc3ccccc3[nH]2)s1` gave Rab9 promoter act inactive, SMN2 splice enh inactive, FLuc modulator inactive, NPC1 prom act inactive, ELG1 genotoxic inactive and ELG1 repair inh inconclusive.
For O=c1c2cc(-c3ccccc3)sc2ncn1-n1cccc1 the results were Rab9 promoter act 1.8µM, SMN2 splice enh inconclusive, FLuc modulator inactive, NPC1 prom act 1.8µM, ELG1 genotoxic inconclusive and ELG1 repair inh inconclusive.
Screening CC(/C=C1\SC(=S)N(CCCC(=O)Nc2ccc(C(=O)O)c(O)c2)C1=O)=C\c1ccccc1 returned Rab9 promoter act inconclusive, SMN2 splice enh 35.5µM, FLuc modulator 10.7µM, NPC1 prom act inactive, ELG1 genotoxic inconclusive and ELG1 repair inh inconclusive.
O=C(Nc1cccc(Cl)c1)Nc1nc(-c2ccccc2)cs1 was read as Rab9 promoter act inactive, SMN2 splice enh inactive, FLuc modulator inactive, NPC1 prom act inactive, ELG1 genotoxic inactive and ELG1 repair inh inconclusive.
Screening O=C(O)c1ccc2c(c1)C(=O)N([C@@H](Cc1ccc(O)cc1)C(=O)O)C2=O returned Rab9 promoter act inactive, FLuc modulator inactive and NPC1 prom act inactive.
For COc1cccc(NC(=O)N2CCc3ccccc3C2)c1 the results were Rab9 promoter act 2.82µM, FLuc modulator 16.9µM, NPC1 prom act 3.98µM, ELG1 genotoxic inconclusive and ELG1 repair inh inconclusive.
`Cc1cc(C(=O)CSc2nnnn2-c2ccc(Cl)cc2)c(C)n1CC1CCCO1` (configuration not stated) gave Rab9 promoter act inactive, SMN2 splice enh inactive, FLuc modulator inactive, NPC1 prom act inactive, ELG1 genotoxic inactive and ELG1 repair inh inactive.
COc1cc(-c2nnc(NC(=O)c3ccco3)o2)cc(OC)c1OC was read as Rab9 promoter act inactive, FLuc modulator inactive, NPC1 prom act inactive, ELG1 genotoxic inactive and ELG1 repair inh inconclusive.
Screening COc1ccc(N2CCN(CC(=O)N3c4ccccc4CC3C)CC2)cc1 (configuration not stated) returned Rab9 promoter act inactive, FLuc modulator inactive, NPC1 prom act inactive, ELG1 genotoxic inactive and ELG1 repair inh inconclusive.
For Cc1ccc(C(=O)Nc2nccs2)cc1 the results were Rab9 promoter act 2.2µM, SMN2 splice enh 10µM, FLuc modulator 8.5µM, NPC1 prom act 2.8µM, ELG1 genotoxic inconclusive and ELG1 repair inh inconclusive.
O=C1C2C3C=CC(CC3)C2C(=O)N1c1ccc2c(c1)OCO2 (configuration not stated) was read as Rab9 promoter act inactive, SMN2 splice enh inactive, FLuc modulator 16.9µM, NPC1 prom act inactive, ELG1 genotoxic inactive and ELG1 repair inh inconclusive.
Screening Cc1nc2ncccn2c1-c1csc(Nc2ccc(O)cc2)n1 returned Rab9 promoter act inactive, FLuc modulator inconclusive, NPC1 prom act inactive, ELG1 genotoxic inconclusive and ELG1 repair inh inconclusive.
CC(=O)N1CCc2c(sc3c2c(=O)n(Cc2ccccc2)c(=O)n3Cc2ccccc2Cl)C1 was read as SMN2 splice enh inactive and FLuc modulator inactive.
CCCOc1ccc(C2C(=O)N(C3CCCCCC3)CC(=O)N2CCC)cc1OC (configuration not stated) was read as FLuc modulator inactive.
`Cc1cc(Cl)ccc1OCC(=O)Nc1cccc(S(=O)(=O)N2CCCC2)c1` gave Rab9 promoter act inactive, FLuc modulator 9.5µM, NPC1 prom act inactive, ELG1 genotoxic inactive and ELG1 repair inh inactive.
For Cc1ccc(NC(=O)C2CCN(c3nn4cc(-c5ccc(C)cc5)nc4s3)CC2)cc1 the results were FLuc modulator inactive.
`CC1(C)S[C@@H]2[C@H](NC(=O)C3(N)CCCCC3)C(=O)N2[C@@H]1C(=O)O` gave SMN2 splice enh inactive[9.22 µM].
`Cc1cccc(NC(=S)NC(=O)c2ccc(-c3ccccc3)cc2)n1` gave Rab9 promoter act 2.24µM, FLuc modulator 10.7µM, NPC1 prom act 2.82µM, ELG1 genotoxic inconclusive and ELG1 repair inh inconclusive.
Cn1c(=O)n(CCOc2ccccc2Cl)c2ccccc21 was read as Rab9 promoter act 4.5µM, SMN2 splice enh inconclusive, FLuc modulator 24µM, NPC1 prom act inconclusive, ELG1 genotoxic inconclusive and ELG1 repair inh inconclusive.

Screens: PubChem, National Center for Advancing Translational Sciences (NCATS)
